Screening results deposited in PubChem by National Center for Advancing Translational Sciences (NCATS).
Rows were chosen to be rich in hits. Some 3.2% of all compounds tested hit in one or more screens of this group.
RE007 growth inh – qHTS Assay for Inhibitors of the HIV-1 protein Vpr; AID 651644, 2012; 0.21% of 360,000 active; S. pombe RE007 Vpr strain, BacTiter-Glo ATP luminescence, 24 h; Potency, µM (series often up to 92.2 µM), for inactives: top-dose activity change, negative = less growth, most hits filed as inhibitors; active means well fitted falling curve with a large enough effect; inconclusive means small, poorly fitted or top-dose-only effect; inactive means no such curve, though single readings can be large or run the other way; further: nearly all actives have a fitted effect of over 50% in size
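Fission yeast strain RE007, carrying one chromosomally integrated HIV-1 vpr copy, was seeded at OD 0.01 in PMG+AL medium with 23 nL pinned compound. After 24 h at 30 °C and 99% humidity, viability was read by BacTiter-Glo luminescence.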
TbPYK inhibitor – qHTS of Trypanosoma Brucei Inhibitors; pyruvate kinase (Trypanosoma brucei), Q57TT1; TbPYK enzyme, Kinase-Glo Plus ATP luminescence, 45 min; Potency, µM (series often up to 76.8 µM), for inactives: top-dose activity, negative = inhibition, actives largely listed as inhibitors; 0.12% of 410,000 active; AID 624173, 2012; further: nearly all actives have a fitted effect of over 50% in size
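Glycolytic pyruvate kinase of T. brucei was incubated with substrate, test compound and 130 uM ADP for 45 minutes at room temperature. Luminescent Kinase-Glo Plus signal was measured after 10 minutes.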
Sm TGR block – qHTS Assay for the Inhibitors of Schistosoma Mansoni Peroxiredoxins; Schistosoma mansoni thioredoxin glutathione reductase (TGR), Q962Y6; purified TGR, DTNB reduction, TNB absorbance 405 nm; Potency, µM (titrated, usually from 114 µM), for the others: at the top dose activity change, negative = inhibition, hits mostly inhibitors; 3% of 360,000 active; further: nearly all actives have a fitted effect of over 60% in size
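Kinetic colorimetric format: TGR-catalysed, NADPH-driven DTNB reduction monitored via TNB absorbance. Enzyme dispensed at 20 nM; compound exposure 15 min at room temperature before reaction start.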
LmPK inh – qHTS Assay for Inhibitors of Leishmania Mexicana Pyruvate Kinase (LmPK). Potency, µM (series often up to 57.5 µM), for the others: top-dose activity change, negative = inhibition, actives largely listed as inhibitors. AID 1721, 2009. Q27686. purified LmPK, Kinase-Glo ATP luminescence, 1 h. 0.37% of 290,000 active
Target sequence (Q27686 whole entry, looked up): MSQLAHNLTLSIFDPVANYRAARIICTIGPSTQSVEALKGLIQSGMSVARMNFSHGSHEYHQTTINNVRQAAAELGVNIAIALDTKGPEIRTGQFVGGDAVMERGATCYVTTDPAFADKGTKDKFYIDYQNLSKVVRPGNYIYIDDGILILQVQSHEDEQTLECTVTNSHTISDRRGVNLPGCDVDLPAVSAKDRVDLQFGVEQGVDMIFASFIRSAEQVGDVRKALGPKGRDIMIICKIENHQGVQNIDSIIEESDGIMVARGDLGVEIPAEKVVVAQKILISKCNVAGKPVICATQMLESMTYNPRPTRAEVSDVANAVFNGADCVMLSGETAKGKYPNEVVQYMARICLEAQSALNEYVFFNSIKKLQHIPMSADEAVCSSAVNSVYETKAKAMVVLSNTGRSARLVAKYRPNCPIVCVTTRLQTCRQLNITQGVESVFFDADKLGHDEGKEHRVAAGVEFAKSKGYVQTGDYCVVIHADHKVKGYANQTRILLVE
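Screened at intermediate enzyme activity to detect both inhibitors and activators: LmPK at 0.1 nM, with a 0.5 nM enzyme column as activation reference. PEP 0.5 mM, ADP 0.1 mM; ATP detected by luminescence after 1 h.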
AMA1-RON2 inh – qHTS for Inhibitors of AMA1-RON; Towards Development of Antimalarial Drug Lead: Primary Screen. AlphaScreen AMA1-biotinylated RON2 peptide binding. 0.2% of 360,000 active. Potency, µM (series often up to 58.2 µM), for the others: at the highest dose activity change, negative = inhibition, hits mostly inhibitors. AID 720542, 2013. Plasmodium falciparum AMA1 (3D7) - RON2 peptide interaction;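 further: 0% = vehicle wells and -100% = peptide control; nearly all actives have a fitted effect of over 45% in size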
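AMA1 (3D7) with his tag at 25 nM final met compounds first, then biotinylated RON2 peptide at 25 nM; detection used donor plus acceptor beads, 10 µg/mL apiece, read by AlphaScreen after 30 min at room temperature.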
Starred values were filed as active, the others as inactive; ? = inconclusive; · = not tested or not shown; [ ] = remark or other dose. Unless noted, the call rests on the fitted dose curve; in most records, active means well fitted curve in the direction sought with a large enough effect; inconclusive means small, poorly fitted or top-dose-only effect, or another doubt; inactive means no such curve, though single readings can be large; an effect the other way counts as inactive or inconclusive. Unless noted, on the % scale 0 is the no-effect control and ±100 the full control effect; potency means the concentration at half of the fitted maximal effect.

SMILES	RE007 growth inh	TbPYK inhibitor	Sm TGR block	LmPK inh	AMA1-RON2 inh
CCOc1cc(C(=O)NCC(c2ccc(N(C)C)cc2)N2CCOCC2)cc(OCC)c1OCC (stereo not drawn)	·	-12%	7%	·	·
CCCc1cc(=O)[nH]c2nnc(SCC)n12	·	-27%	9%	·	·
Cc1cc(C)c(C)c(OCCN2CC(C)OC(C)C2)c1 (stereo not drawn)	-13%	-15%	5%	2%	28µM*
CC(C)OC(=O)c1cc2c(=O)[nH]c(C(Cl)(Cl)Cl)nc2o1	3%	9%	28µM*	-4%[11.5 µM]	6%
Cc1ccc(Cl)cc1N1CCN(C(=O)c2sc3nc4n(c(=O)c3c2C)CCC4)CC1	·	-2%	6%	·	·
COc1cccc(C(=O)NC2CCN(CC(=O)Nc3c(C)cc(C)cc3C)CC2)c1	·	·	12%	0%	·
OC(C#CCN1CCCCCC1)(c1ccccc1)c1cccnc1 (stereo not drawn)	15%	-13%	14µM*	2%	5%
O=C(NCc1ccco1)c1c(F)c(F)c(F)c(C(=O)NCc2ccco2)c1F	-3%	2%	45µM*	3%	1%
COc1ccc(Br)c2c1-c1nc(NC(=O)c3cccc(C)c3)sc1C2	·	-21%	-5%	·	·
O=C(Cc1sc(Nc2ccccc2)nc1-c1ccccc1)NCc1ccccn1	2%	?	25µM*	-7%	28%
CC(NC(=O)c1cnc2n(c1=O)CCS2)c1ccccc1 (stereo not drawn)	-15%	-4%	-19%	-2%	-9%
Cc1ccc(C)c(-n2c(-c3ccco3)n[nH]c2=S)c1	4%	?	·	·	47%
COC(=O)c1ccc(Cc2ccc(C(=O)OC)o2)o1	3%	1%	-5%	1%	-3%
O=P(c1ccccc1)(c1nc2ccccc2s1)N1CCOCC1 (stereo not drawn)	7%	-1%	50µM*	0%	19%
Cc1ccc(N(Cc2cc3ccc(C)cc3[nH]c2=O)C(=O)c2ccco2)cc1	2%	-17%	2.2µM*	2%	5%
COC(=O)C1=C(C)NC(=O)/C1=C\c1cc(C)n(-c2ccccc2F)c1C	2%	-15%	14µM*	0%	2%
CC(=O)c1ccc(NC(=S)Nc2cccc(Cl)c2C)cc1	2%	-1%	35µM*	-5%	42%
CCOc1ccccc1Oc1c(C)oc2cc(OC(=O)c3ccco3)ccc2c1=O	-2%	2%	35µM*	2%	18%
CC(C)c1ccc(/C=C(\c2nc3ccccc3[nH]2)S(=O)(=O)c2ccccc2)cc1	-5%	-11%	-1%	5%	-22%
Cn1cc(C(=O)[C@@H]2CCc3[nH]cnc3C2)c2ccccc21	·	2%	·	·	·
COc1cc(CNc2ccc(N3CCOCC3)cc2)cc(Br)c1OC	-22%	-7%	-18%	3%	?
CN(c1cc2c(c3c1ccn3C)C1CCC2C1)C1CCCCC1 (stereo not drawn)	?	-3%	·	·	16µM*
Cc1ccc(/C=N/N2CCN(Cc3ccccc3)CC2)cc1	-12%	-9%	56%	8%	13µM*
CCS(=O)(=O)N1CC(=O)N(c2ccc(Cl)cc2)C(C)(C(=O)NC2CCCCC2)C1 (stereo not drawn)	·	3%[15.4 µM]	4%	·	·
Cc1ccc(C(=O)NCC(c2ccco2)S(=O)(=O)c2ccc(Cl)cc2)cc1C (stereo not drawn)	·	-7%	11µM*	·	·
SMILES	RE007 growth inh	TbPYK inhibitor	Sm TGR block	LmPK inh	AMA1-RON2 inh
CCN1/C(=C/C=C/c2oc3ccc4ccccc4c3[n+]2CC)Oc2ccc3ccccc3c21	13µM*	-14%	·	-17%	?
O=C(CN1C(=O)NC2(CCCCC2)C1=O)Oc1ccc2c(C(F)(F)F)cc(=O)oc2c1	-15%	2%	40µM*	·	5%
O=C(COc1ccccc1F)Nc1ccccc1C(=O)OCc1cc(=O)n2nc(C3CC3)sc2n1	·	6%	8%	·	·
Cc1cc(C(=O)Nc2ccc(N3CCCC3)c(Cl)c2)ccc1[N+](=O)[O-]	-6%	-3%	5%	0%	22µM*
COc1ccc(-c2c3c(=O)n(C)c(=O)n(C)c3cn2-c2ccc(O)cc2)cc1	2%	-4%	45µM*	6%	-1%
COc1ccc(C(=O)NC2CCN(CC(=O)Nc3c(C)cccc3C)CC2)cc1OC	4%	-6%	100µM*	-1%	-10%
